# According to PubChem BioAssay (Tox21):
# Inconclusive results are not listed. Where a call stands in place of a potency, no number is given. Activity calls are given as the source filed them. Unless noted, the call rests on the fitted dose curve.
# Columns and labels:
# [1] = target: Peroxisome proliferator-activated receptor delta (Homo sapiens) (UniProt Q03181); test: qHTS assay to identify small molecule agonists of the peroxisome proliferator-activated receptor delta (PPARd) signaling pathway (AID 743212)
# Summary of the method: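 GeneBLAzer PPARd UAS-bla HEK293H cells (beta-lactamase reporter under UAS control), plated and rested 5 h at 37 C, then exposed to compounds in DMSO at 37 C; LiveBLAzer B/G FRET substrate added, 2 h room temperature, fluorescence read.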
# [2] = qHTS assay to identify small molecule agonists of the farnesoid-X-receptor (FXR) signaling pathway - cell viability counter screen (AID 743218; active means well fitted curve in the direction sought with a large enough effect in the repeat runs; an effect the other way counts as inactive or inconclusive; further: nearly all actives have a fitted effect of over 45% in size; further: potency means the concentration at half of the fitted maximal effect)
# Summary of the method: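 After 16 h at 37 C with test compounds, FXR-bla HEK 293T cells were given LiveBLAzer B/G substrate for 2 h at RT and then CellTiter-Glo; luminescence was taken after 30 min.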
# [3] = qHTS assay to identify small molecule antagonists of the farnesoid-X-receptor (FXR) signaling pathway - cell viability counter screen (AID 743221; active means well fitted cell-killing curve with a large enough effect in the repeat runs, not every such curve was filed as active; further: nearly all actives have a fitted effect of over 50% in size; further: potency means the concentration at half of the fitted maximal effect)
# Summary of the method: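 Cytotoxicity counter screen run in the FXR-bla reporter wells: HEK 293T cells exposed to compound with 50 uM (final) chenodeoxycholic acid for 16 h, 37 C, then viability measured by CellTiter-Glo luminescence after 30 min, room temperature.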
# [4] = target: Vitamin D3 receptor (Homo sapiens) (UniProt P11473); test: qHTS assay to identify small molecule agonists of the vitamin D receptor (VDR) signaling pathway (AID 743222)
# Summary of the method: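 VDR-bla cells were seeded, left 4 h, treated with compounds in DMSO for 16 h, incubated 2 h at RT with B/G FRET substrate, and read for fluorescence.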
# [5] = qHTS assay to identify small molecule agonists of the NFkB signaling pathway - cell viability counter screen (AID 1159515); further: nearly all actives have a fitted effect of over 55% in size; further: potency means the concentration at half of the fitted maximal effect
# Summary of the method: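 5 hr compound treatment of NFkB-bla ME-180 cells (2,000/well, seeded overnight beforehand), followed by reporter substrate for 1.5 hr. CellTiter-Glo added afterward; luminescence after 30 min RT.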
# [6] = qHTS assay to identify small molecule agonists of the endoplasmic reticulum stress response signaling pathway - cell viability counter screen (AID 1159517); further: nearly all actives have a fitted effect of over 50% in size; further: potency means the concentration at half of the fitted maximal effect
# Summary of the method: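 Luminescence readout: CellTiter-Glo, 30 min RT, same wells as the ESRE-bla reporter read. HeLa ESRE-bla, 1,500 cells/well, o/n 37 C; cpd 5 hr 37 C/5% CO2.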
# [7] = qHTS assay to identify small molecule antagonists of the retinoid-related orphan receptor gamma (ROR-gamma) signaling pathway - cell viability counter screen (AID 1159520; active means well fitted curve in the direction sought with a large enough effect in the repeat runs; an effect the other way counts as inactive or inconclusive; further: nearly all actives have a fitted effect of over 50% in size; further: potency means the concentration at half of the fitted maximal effect)
# Summary of the method: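 Tet-on ROR gamma CHO cells (1,000/well) were plated 4 hr, given compounds in DMSO for 2 hr at 37 C, then induced with 1 uM final doxycycline for 16 hr. Viability was read as ATP by CellTiter-Glo luminescence after 30 min.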
# [8] = target: Nuclear receptor ROR-gamma (Homo sapiens) (UniProt P51449); test: qHTS assay to identify small molecule antagonists of the retinoid-related orphan receptor gamma (ROR-gamma) signaling pathway (AID 1159521; active means well fitted curve in the direction sought with a large enough effect in the repeat runs; an effect the other way counts as inactive or inconclusive; further: nearly all actives have a fitted effect of over 50% in size; further: potency means the concentration at half of the fitted maximal effect)
# Summary of the method: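 Antagonist read-out: drop in luminescence (ONE-Glo) from an RORE-LUC reporter in CHO cells with doxycycline-inducible ROR-gamma; 2 hr compound pretreatment, 1 uM doxycycline, 16 hr incubation at 37 C.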
# [9] = qHTS assay to identify small molecule agonists of the AP-1 signaling pathway - cell viability counter screen (AID 1159525); further: nearly all actives have a fitted effect of over 55% in size; further: potency means the concentration at half of the fitted maximal effect
# Summary of the method: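 ME-180 AP-1-bla, 2500 cells/well, Opti-MEM + 0.5% dialyzed FBS; overnight 37 °C; cpd 15-pt titration, 5 h 37 °C; CellTiter-Glo 30 min RT; luminescence read; normalised to TOAB and DMSO controls.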
# [10] = qHTS assay to identify small molecule agonists of the peroxisome proliferator-activated receptor delta (PPARd) signaling pathway - cell viability counter screen (AID 743211; active means well fitted curve in the direction sought with a large enough effect in the repeat runs; an effect the other way counts as inactive or inconclusive; further: nearly all actives have a fitted effect of over 55% in size; further: potency means the concentration at half of the fitted maximal effect)
# Summary of the method: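 Viability was measured as CellTiter-Glo luminescence (30 min, room temperature) in the same wells as the beta-lactamase readout. GeneBLAzer PPARd UAS-bla HEK293H cells received compound after 5 h plating and were incubated 17 h at 37 C.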
# [11] = qHTS assay to identify small molecule antagonists of the peroxisome proliferator-activated receptor delta (PPARd) signaling pathway - cell viability counter screen (AID 743213; active means well fitted curve in the direction sought with a large enough effect in the repeat runs; an effect the other way counts as inactive or inconclusive; further: nearly all actives have a fitted effect of over 50% in size; further: potency means the concentration at half of the fitted maximal effect)
# Summary of the method: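 HEK293H cells with the PPARd UAS-bla reporter, co-treated 17 h at 37 C with compounds and L165041 (300 nM final), were lysed with CellTiter-Glo. Luminescence indicated viable cell content.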
# [12] = qHTS assay to identify small molecule antagonists of the vitamin D receptor (VDR) signaling pathway - cell viability counter screen (AID 743225; active means well fitted curve in the direction sought with a large enough effect in the repeat runs; an effect the other way counts as inactive or inconclusive; further: nearly all actives have a fitted effect of over 50% in size; further: potency means the concentration at half of the fitted maximal effect)
# Summary of the method: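 Cytotoxicity counter screen read by CellTiter-Glo luminescence (30 min, room temperature) in the same wells as the VDR-bla antagonist readout. HEK 293T VDR-UAS-bla cells had 16 h at 37C with compound and 3 nM (final) 1-alpha,25-dihydroxyvitamin D3, then 2 h with FRET substrate.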
# [13] = qHTS assay to identify small molecule agonists of the AP-1 signaling pathway (AID 1159526)
# [14] = target: Retinoic acid receptor RXR-alpha (Homo sapiens) (UniProt P19793); test: qHTS assay to identify small molecule agonists of the RXR signaling pathway (AID 1159527); further: nearly all actives have a fitted effect of over 35% in size
# Summary of the method: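 Agonist-mode beta-lactamase reporter assay: HEK 293T RXR-alpha-UAS-bla cells treated 16 hr at 37 C with compounds, 9-cis retinoic acid as positive control. LiveBLAzer FRET substrate, 405 nm excitation, 460/530 nm emission.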
# [15] = qHTS assay to identify small molecule agonists of the vitamin D receptor (VDR) signaling pathway - cell viability counter screen (AID 743224; active means well fitted curve in the direction sought with a large enough effect in the repeat runs; an effect the other way counts as inactive or inconclusive; further: nearly all actives have a fitted effect of over 50% in size; further: potency means the concentration at half of the fitted maximal effect)
# Summary of the method: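 Here cell health was gauged by luminescent ATP detection (CellTiter-Glo, 30 min RT) in VDR-bla cells that had been incubated with test compounds for 16 h at 37C and 5% CO2.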
# [16] = target: Peroxisome proliferator-activated receptor delta (Homo sapiens) (UniProt Q03181); test: qHTS assay to identify small molecule antagonists of the peroxisome proliferator-activated receptor delta (PPARd) signaling pathway (AID 743215; active means well fitted inhibition curve with a large enough effect in the signal ratio in the repeat runs, not every such curve was filed as active; the % refers to the signal ratio;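 further: cells stimulated with agonist L165041 at 300 nM final during compound exposure; series mostly up to about 62 µM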)
# Summary of the method: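 With L165041 present at 300 nM final, compounds were incubated 17 h at 37 C on PPARd UAS-bla HEK293H cells. A FRET-based beta-lactamase substrate was then applied for 2 h at room temperature and fluorescence intensity recorded.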
# [17] = target: Vitamin D3 receptor (Homo sapiens) (UniProt P11473); test: qHTS assay to identify small molecule antagonists of the vitamin D receptor (VDR) signaling pathway (AID 743223; active means well fitted inhibition curve with a large enough effect in the signal ratio in the repeat runs, not every such curve was filed as active; the % refers to the signal ratio)
# Summary of the method: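 Antagonist mode: compound added to VDR-bla cells alongside agonist 1alpha,25-dihydroxyvitamin D3 (3 nM final), incubation 16 h at 37C. Read-out is LiveBLAzer FRET fluorescence, 2 h at room temperature.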
# [18] = target: Bile acid receptor (Homo sapiens) (UniProt Q96RI1); test: qHTS assay to identify small molecule antagonists of the farnesoid-X-receptor (FXR) signaling pathway (AID 743217; active means well fitted inhibition curve with a large enough effect in the signal ratio in the repeat runs, not every such curve was filed as active; the % refers to the signal ratio)
# Summary of the method: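 In this cell-based antagonist screen, inhibition of CDCA-driven (50 uM final) UAS-beta-lactamase expression in HEK 293T cells was measured by FRET fluorescence following 16 h compound exposure at 37 °C.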
# [19] = target: Bile acid receptor (Homo sapiens) (UniProt Q96RI1); test: qHTS assay to identify small molecule agonists of the farnesoid-X-receptor (FXR) signaling pathway (AID 743220; active means well fitted activation curve with a large enough effect in the signal ratio in the repeat runs, not every such curve was filed as active; the % refers to the signal ratio)
# Summary of the method: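 Beta-lactamase reporter under UAS control in GeneBLAzer FXR HEK 293T cells (5000/well) measured with LiveBLAzer FRET substrate after 2 h at room temperature. Compound exposure lasted 16 h at 37C.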
# Chain of Bile acid receptor (Homo sapiens) (Q96RI1 whole entry, looked up): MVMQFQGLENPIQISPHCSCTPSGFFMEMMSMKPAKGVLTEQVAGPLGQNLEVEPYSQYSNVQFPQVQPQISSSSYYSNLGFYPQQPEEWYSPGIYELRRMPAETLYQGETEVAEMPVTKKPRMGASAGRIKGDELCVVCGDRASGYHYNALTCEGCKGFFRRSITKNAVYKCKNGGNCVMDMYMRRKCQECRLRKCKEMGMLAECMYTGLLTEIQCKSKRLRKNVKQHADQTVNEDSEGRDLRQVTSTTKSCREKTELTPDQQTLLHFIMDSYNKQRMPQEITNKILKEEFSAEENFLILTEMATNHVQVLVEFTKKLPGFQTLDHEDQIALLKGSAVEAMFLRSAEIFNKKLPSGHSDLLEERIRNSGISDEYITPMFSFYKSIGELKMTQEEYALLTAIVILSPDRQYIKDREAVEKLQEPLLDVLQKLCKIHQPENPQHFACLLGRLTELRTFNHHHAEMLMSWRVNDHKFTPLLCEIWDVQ
# Chain of Vitamin D3 receptor (Homo sapiens) (P11473 whole entry, looked up): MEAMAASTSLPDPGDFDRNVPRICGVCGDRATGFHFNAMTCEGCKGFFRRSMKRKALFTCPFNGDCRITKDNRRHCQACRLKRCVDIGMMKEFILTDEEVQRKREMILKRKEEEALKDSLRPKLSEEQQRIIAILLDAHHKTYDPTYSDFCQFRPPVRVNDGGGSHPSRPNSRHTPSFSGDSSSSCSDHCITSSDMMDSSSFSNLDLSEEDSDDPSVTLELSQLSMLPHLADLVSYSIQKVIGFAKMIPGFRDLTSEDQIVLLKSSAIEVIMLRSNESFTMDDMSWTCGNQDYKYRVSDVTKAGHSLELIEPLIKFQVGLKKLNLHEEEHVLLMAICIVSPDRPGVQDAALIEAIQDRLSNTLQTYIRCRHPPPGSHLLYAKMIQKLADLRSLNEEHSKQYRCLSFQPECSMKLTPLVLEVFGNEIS
# Chain of Peroxisome proliferator-activated receptor delta (Homo sapiens) (Q03181 whole entry, looked up): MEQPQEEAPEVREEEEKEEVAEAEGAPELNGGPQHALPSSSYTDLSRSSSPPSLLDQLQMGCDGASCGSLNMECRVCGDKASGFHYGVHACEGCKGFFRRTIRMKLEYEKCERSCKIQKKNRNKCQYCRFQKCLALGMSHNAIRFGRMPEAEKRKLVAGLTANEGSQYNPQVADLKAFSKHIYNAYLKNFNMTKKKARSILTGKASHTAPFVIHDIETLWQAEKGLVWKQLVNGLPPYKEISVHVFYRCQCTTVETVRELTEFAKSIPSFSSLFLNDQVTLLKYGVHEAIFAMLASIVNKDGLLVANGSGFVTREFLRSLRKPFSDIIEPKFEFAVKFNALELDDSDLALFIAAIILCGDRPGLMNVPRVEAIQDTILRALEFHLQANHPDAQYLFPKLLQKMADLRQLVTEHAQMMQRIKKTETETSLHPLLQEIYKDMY
# Chain of Retinoic acid receptor RXR-alpha (Homo sapiens) (P19793 whole entry, looked up): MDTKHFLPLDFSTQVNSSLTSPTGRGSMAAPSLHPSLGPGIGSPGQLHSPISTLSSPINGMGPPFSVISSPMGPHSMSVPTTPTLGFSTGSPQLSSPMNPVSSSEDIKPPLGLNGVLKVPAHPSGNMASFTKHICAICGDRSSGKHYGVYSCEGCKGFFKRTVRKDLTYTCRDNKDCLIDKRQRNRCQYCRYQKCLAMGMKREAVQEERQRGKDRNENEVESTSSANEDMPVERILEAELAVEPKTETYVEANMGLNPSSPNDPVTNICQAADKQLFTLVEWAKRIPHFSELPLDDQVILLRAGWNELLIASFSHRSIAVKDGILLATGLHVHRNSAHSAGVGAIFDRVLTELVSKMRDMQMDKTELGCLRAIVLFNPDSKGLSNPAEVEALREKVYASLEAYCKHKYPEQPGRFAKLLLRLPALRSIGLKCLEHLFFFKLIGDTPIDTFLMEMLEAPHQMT
compound,measurement,setting,value
CNCc1cc(F)ccc1Oc1ccc(Cl)c(Cl)c1,Potency,[1],inactive
same,Potency,[2],49 µM (active)
same,Potency,[3],inactive
same,Potency,[4],inactive
same,Potency,[5],inactive
same,Potency,[6],inactive
same,Potency,[7],inactive
same,Potency,[8],34.4 µM (active)
same,Potency,[9],inactive
NC(=O)NS(=O)(=O)c1ccc(N)cc1,Potency,[10],inactive
same,Potency,[11],inactive
same,Potency,[3],inactive
same,Potency,[12],inactive
same,Potency,[5],inactive
same,Potency,[6],inactive
same,Potency,[7],inactive
same,Potency,[9],inactive
same,Potency,[13],inactive
same,Potency,[14],inactive
COc1ccc(C(=O)/C(Br)=C\C(=O)O)cc1,Potency,[10],inactive
same,Potency,[11],inactive
same,Potency,[3],inactive
same,Potency,[15],inactive
same,Potency,[5],inactive
same,Potency,[6],inactive
same,Potency,[7],48.6 µM (active)
same,Potency,[8],inactive
same,Potency,[9],inactive
CC(C)C(C)(C)C(C)(C)C(C)(C)S,Potency,[5],inactive
same,Potency,[6],inactive
same,Potency,[7],inactive
same,Potency,[9],inactive
CCCC/C=C/CCCCO,Potency,[11],inactive
same,Potency,[3],inactive
same,Potency,[4],inactive
same,Potency,[15],inactive
same,Potency,[12],inactive
same,Potency,[5],inactive
same,Potency,[6],inactive
same,Potency,[7],inactive
same,Potency,[8],inactive
same,Potency,[9],inactive
CN(C)CCCOC1(Cc2ccccc2)CCCCCC1,Potency,[10],inactive
same,Potency,[1],inactive
same,Potency,[11],inactive
same,Potency,[16],inactive
same,Potency,[3],inactive
same,Potency,[4],inactive
same,Potency,[17],inactive
same,Potency,[5],inactive
same,Potency,[6],inactive
same,Potency,[7],inactive
same,Potency,[9],inactive
NNc1nc(-c2ccc(N)cc2)cs1,Potency,[1],inactive
same,Potency,[11],inactive
same,Potency,[18],inactive
same,Potency,[19],inactive
same,Potency,[3],inactive
same,Potency,[4],inactive
same,Potency,[17],inactive
same,Potency,[5],inactive
same,Potency,[6],inactive
same,Potency,[7],inactive
same,Potency,[9],inactive
CCOC(=O)/C=C(C)/C=C/C=C(C)/C=C/c1c(C)cc(OC)c(C)c1C,Potency,[10],inactive
same,Potency,[11],inactive
same,Potency,[2],inactive
same,Potency,[3],inactive
same,Potency,[15],inactive
same,Potency,[5],inactive
same,Potency,[6],inactive
same,Potency,[7],inactive
same,Potency,[9],inactive
same,Potency,[13],inactive
CCN(CC)CCCC(C)Nc1c2ccc(Cl)cc2nc2ccc(OC)cc12 (configuration not stated),Potency,[10],11.9 µM (active)
same,Potency,[11],29.8 µM (active)
same,Potency,[2],13.3 µM (active)
same,Potency,[3],26.6 µM (active)
same,Potency,[5],inactive
same,Potency,[6],inactive
same,Potency,[7],inactive
same,Potency,[9],inactive
CCN(CCC#N)c1ccc(N=Nc2c(Cl)cc([N+](=O)[O-])cc2Cl)cc1,Potency,[1],inactive
same,Potency,[16],inactive
same,Potency,[19],inactive
same,Potency,[15],inactive
same,Potency,[5],inactive
same,Potency,[6],inactive
same,Potency,[7],inactive
same,Potency,[9],inactive
Cc1onc(-c2ccccc2Cl)c1C(=O)N[C@@H]1C(=O)N2[C@@H]1SC(C)(C)[C@@H]2C(=O)O,Potency,[10],inactive
same,Potency,[11],inactive
same,Potency,[18],inactive
same,Potency,[2],inactive
same,Potency,[19],inactive
same,Potency,[3],inactive
same,Potency,[4],inactive
same,Potency,[17],inactive
same,Potency,[15],inactive
same,Potency,[12],inactive
same,Potency,[5],inactive
same,Potency,[6],inactive
same,Potency,[7],inactive
same,Potency,[9],inactive
same,Potency,[14],inactive
CS(=O)(=O)CCNCc1ccc(-c2ccc3ncnc(Nc4ccc(OCc5cccc(F)c5)c(Cl)c4)c3c2)o1,Potency,[10],9.44 µM (active)
same,Potency,[11],21.1 µM (active)
same,Potency,[2],10.6 µM (active)
same,Potency,[3],26.6 µM (active)
same,Potency,[15],29.8 µM (active)
same,Potency,[12],21.3 µM (active)
same,Potency,[5],16.9 µM (active)
same,Potency,[6],15.1 µM (active)
same,Potency,[7],29.8 µM (active)
same,Potency,[9],21.3 µM (active)
COc1c(C)c2c(c(O)c1C/C=C(\C)CCC(=O)O)C(=O)OC2,Potency,[19],inactive
same,Potency,[4],inactive
same,Potency,[15],inactive
same,Potency,[5],inactive
same,Potency,[6],16.9 µM (active)
same,Potency,[8],0.133 µM (active)
same,Potency,[9],inactive
same,Potency,[13],inactive
CC(C)n1nc(-c2cc3cc(O)ccc3[nH]2)c2c(N)ncnc21,Potency,[10],13.3 µM (active)
same,Potency,[1],inactive
same,Potency,[3],inactive
same,Potency,[15],15 µM (active)
same,Potency,[12],inactive
same,Potency,[5],inactive
same,Potency,[6],9.52 µM (active)
same,Potency,[7],2.98 µM (active)
same,Potency,[13],inactive
